Data from PubChem BioAssay (NCI).
This is part of a sample that, as a whole, favours compounds with a hit. Of some 83,000 tested, about 20% had one in any assay.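 Growth was measured after 48 h exposure to one concentration of compound in 96-well plates. Values under 10 count as active.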 A number with no mark means an inactive call. Calls of active or inactive are those of the source.

Columns and labels:
Assay in all cases: NCI-60 one-dose screen, 48 h (100 = growth as untreated, 0 = no growth, -100 = all killed)
Settings in all cases: 10 µM
NCI-H23 lung = tested on: NCI-H23 lung
NCI-H226 lung = tested on: NCI-H226 lung
NCI-H322M lung = tested on: NCI-H322M lung
HOP-62 NSCLC = tested on: HOP-62 NSCLC
NCI-H460 lung = tested on: NCI-H460 lung
NCI-H522 lung = tested on: NCI-H522 lung
786-0 renal = tested on: 786-0 renal
COLO 205 colon = tested on: COLO 205 colon
DU-145 prostate = tested on: DU-145 prostate
K-562 leukemia = tested on: K-562 leukemia
MALME-3M melanoma = tested on: MALME-3M melanoma
MDA-MB-231 breast = tested on: MDA-MB-231 breast
RXF 393 renal = tested on: RXF 393 renal
SF-268 CNS = tested on: SF-268 CNS
SF-295 CNS = tested on: SF-295 CNS
SF-539 CNS = tested on: SF-539 CNS
UACC-257 melanoma = tested on: UACC-257 melanoma
M14 melanoma = tested on: M14 melanoma
HCT-15 colon = tested on: HCT-15 colon
A549/ATCC NSCLC = tested on: A549/ATCC NSCLC

Row | Structure (SMILES) | growth (NCI-H23 lung) | growth (NCI-H226 lung) | growth (NCI-H322M lung) | growth (HOP-62 NSCLC) | growth (NCI-H460 lung) | growth (NCI-H522 lung) | growth (786-0 renal) | growth (COLO 205 colon) | growth (DU-145 prostate) | growth (K-562 leukemia) | growth (MALME-3M melanoma) | growth (MDA-MB-231 breast) | growth (RXF 393 renal) | growth (SF-268 CNS) | growth (SF-295 CNS) | growth (SF-539 CNS) | growth (UACC-257 melanoma) | growth (M14 melanoma) | growth (HCT-15 colon) | growth (A549/ATCC NSCLC)
1 | C#Cc1ccc(-n2c(/C=C/c3ccc(C(F)(F)F)cc3)nc3ncccc3c2=O)cc1 | 78.4% | -42.7% (active) | 33.7% | 37.6% | 72.1% | 4.27% (active) | 53% | 18.6% | 46.2% | 4.03% (active) | 39.1% | 56.9% | -10.4% (active) | 31.4% | 32.6% | 45.2% | 29% | 10.7% | 22.3% | –
2 | COc1cc2c(cc1OCCCCCCN1CCN(CC(=O)Nc3ccc(Cl)cc3C(=O)c3ccccc3Cl)CC1)N=CC1CCCN1C2=O (stereo not drawn) | -56.1% (active) | -82% (active) | -97.8% (active) | -77.9% (active) | -30.5% (active) | -69% (active) | -85.4% (active) | -60.1% (active) | – | -62.3% (active) | -92.3% (active) | -100% (active) | – | -61% (active) | -94.9% (active) | -95.2% (active) | – | -67.4% (active) | -100% (active) | -93% (active)
3 | COc1cc(-c2cc(/C=C3\C(=O)Nc4ccc(Cl)cc43)[nH]n2)cc(OC)c1OC | 38.3% | 58.2% | 51.5% | 44.6% | 38% | 20.2% | 61.6% | 11.4% | – | 8.43% (active) | – | 52.4% | 69.2% | 38.2% | 46.9% | 45.1% | 18.7% | 5.02% (active) | 7.21% (active) | 40.4%
4 | N=C(N)c1ccc(-c2ccc(-c3cccs3)s2)cc1 | 83.8% | 82.3% | 2.2% (active) | 86.6% | -72.4% (active) | 76.4% | – | -96.6% (active) | 0.967% (active) | -56% (active) | -80.1% (active) | 75.8% | 75.8% | 101% | 16.4% | 89.5% | 34.6% | 30.3% | 0.674% (active) | -44.8% (active)
5 | COc1cc(C2CC(c3ccc(Nc4ccnc5cc(Cl)ccc45)cc3)=NN2c2ccc(Cl)cc2)cc(OC)c1OC (stereo not drawn) | 74.4% | 82.9% | 75.8% | 46.8% | 43.4% | 9.33% (active) | 68.8% | 75.7% | 64% | 6.22% (active) | – | 42.6% | 60.4% | 48.5% | 28.8% | 59.3% | 61.3% | 38.2% | 45.4% | –
6 | COc1ccc2c(c1)[n+]([O-])c(C#N)c(NC(=O)c1ccco1)[n+]2[O-] | 99.9% | 97.7% | 95.2% | 93.7% | 107% | 98.1% | 105% | 96.2% | – | 92.8% | 103% | 92.3% | – | 107% | 99.9% | 107% | – | 104% | 99% | 111%
7 | O=C(Nc1ccncc1)C(=O)c1cn(S(=O)(=O)c2cccc(Cl)c2)c2ccccc12 | 54.2% | 77.9% | 102% | 79.3% | 82.2% | 32.1% | 72.8% | 117% | 83.9% | 19.8% | – | 87.4% | 89.2% | 80.9% | 55.8% | 67.3% | 78.1% | 47% | 49.2% | –
8 | N#CCCN1C/C(=C/c2ccc(Cl)cc2)C(=O)/C(=C/c2ccc(Cl)cc2)C1 | -29.9% (active) | -56.8% (active) | -22.1% (active) | -58% (active) | -49.9% (active) | -82.2% (active) | -70.5% (active) | -84.3% (active) | -30.7% (active) | 3.1% (active) | -52.8% (active) | -18.5% (active) | -94.3% (active) | -38.6% (active) | -22.3% (active) | -50% (active) | -53.4% (active) | -44.1% (active) | 2.04% (active) | –
9 | CC1CN(Cc2ccccc2)C(=O)NC1=O (stereo not drawn) | 110% | 106% | 122% | 105% | 109% | 91.8% | 112% | 108% | – | 108% | 106% | 107% | 124% | 103% | 126% | 107% | 102% | 111% | 112% | 103%
10 | CCN(CC)CCOc1nc2ccccc2c2c1-c1ccc(OC)cc1C2=O | -29% (active) | 14% | -29.3% (active) | -4.04% (active) | -34.4% (active) | -56.4% (active) | 0.417% (active) | -57.1% (active) | -8.05% (active) | -17.8% (active) | – | 10.7% | 3.35% (active) | -6.65% (active) | -7.99% (active) | 29.2% | -18.8% (active) | -53.3% (active) | 2.9% (active) | –
11 | O=C(Nc1cccc(-n2cc(-c3ccncc3)c(-c3cc(O)cc(Cl)c3)n2)c1)Nc1ccc(Cl)c(C(F)(F)F)c1 | 10.5% | 41.2% | 45% | 8.99% (active) | 3.75% (active) | -16% (active) | -29.8% (active) | 63.4% | 18.7% | 5.24% (active) | -24.9% (active) | -47.3% (active) | -49.5% (active) | 42.1% | 14.3% | 32.6% | -40% (active) | -16.8% (active) | 5.79% (active) | –
12 | COc1ccc(-c2nc(-c3nc4ccc(OC)cc4[nH]3)cc3c2[nH]c2ccccc23)cc1 | 55% | 65.3% | 48.2% | 53.9% | 2.46% (active) | 45.2% | 37.4% | 31.3% | 19.9% | 16.2% | 58.6% | 59.5% | 43% | 48.8% | -13.1% (active) | 51.6% | 70.5% | 34.7% | 28.7% | –
13 | N#Cc1ncc(-c2cc(F)c(F)c(F)c2)c(NC2CCCCCC2)n1 | 92.9% | 94.6% | 105% | 100% | 95.7% | 94.8% | 101% | 88.5% | 108% | 92% | 131% | 91.7% | 84.7% | 82.3% | 89.3% | 97.5% | 93.6% | 101% | 85.2% | –
14 | Nc1ccccc1NC(=O)CCCCC(=O)Nc1ccc2c(c1)/C(=C/c1ccc[nH]1)C(=O)N2 | 89.6% | 52.2% | 63.3% | 83% | 73.9% | 37.5% | 90.2% | 87.4% | 70.7% | 99.6% | 32.9% | 93% | 62.9% | 71.9% | 98.4% | 53.1% | 97.9% | 69.9% | 92.2% | –
15 | O=C1CC[C@@H]2CCCC[C@@H]2C1 | 99.9% | 105% | 110% | 96.7% | 112% | 90.3% | 103% | 108% | 123% | 110% | 98.8% | 96% | 130% | 113% | 110% | 102% | 116% | 101% | 113% | –
16 | Cc1cs/c(=N\NC(=O)c2cc(-c3cc4ccccc4o3)nn2-c2ccccc2)n1-c1ccccc1 | 85.9% | 91.3% | 93.5% | 97.9% | 97.1% | 86.4% | 91.4% | 98.3% | – | 94.2% | 99.5% | 84% | – | 92.5% | 85% | 106% | – | 95.8% | 96.6% | 88.4%
17 | O=C1/C(=C\c2ccc(Cl)cc2)CN(C(=O)c2ccccc2)C/C1=C\c1ccc(Cl)cc1 | 58.2% | 10% | 74.5% | 23.2% | 68.3% | 40.6% | 7.43% (active) | 32.9% | 24.9% | 4.94% (active) | 64.8% | 25% | -22.5% (active) | 26.9% | 1.64% (active) | 61.4% | 67.5% | 2.03% (active) | 10.4% | –
